# Hits are enriched below; roughly 2.5% of the tested compounds scored in any of these assays.
# MEKK2wt PB1 HTS: modulators of MEK5 binding to wildtype MEKK2, primary screen, biochemical, multiplex bead flow cytometry, Alexa488-MEK5; Mitogen-activated protein kinase kinase kinase 2 (Homo sapiens), Q9Y2U5; binding response (% of control), % at 10 µM; AID 1531, 2009; 1.1% of 290,000 active; Alexa488-MEK5 binding to MEKK2 WT; actives lie on both sides; in the data active = binding response below about 67% or above about 130%
# MEKK2 mut-MEK5: MEK5 binding signal on mutant MEKK2 PB1, primary screen, biochemical, multiplex bead flow cytometry, Alexa488-MEK5; Alexa488-MEK5 binding to MEKK2 mutant; percent response, % at 10 µM; 0.35% of 290,000 active; AID 1530, 2009; in the data active = percent response above about 24%, passing the limit was not always enough
# MEKK3 PB1 HTS: modulators of MEKK3-MEK5 PB1 binding, primary screen, biochemical, wildtype MEKK3, multiplex bead flow cytometry, Alexa488-MEK5 | bead-based flow cytometry, Alexa488-MEK5 binding to MEKK3; actives lie on both sides; 0 = blocked by unlabeled MEK5, 100 = vehicle | 1.4% of 290,000 active | binding response (% of control), % at 10 µM | Mitogen-activated protein kinase kinase kinase 3 (Homo sapiens), Q99759;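 active = binding response more than 3 SD above or below the average of its plate-row segment, actives on both sides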;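 also: Alexa488 bead fluorescence after subtracting the streptavidin-only scavenger bead signal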
# Target sequence (Q99759 whole entry, looked up): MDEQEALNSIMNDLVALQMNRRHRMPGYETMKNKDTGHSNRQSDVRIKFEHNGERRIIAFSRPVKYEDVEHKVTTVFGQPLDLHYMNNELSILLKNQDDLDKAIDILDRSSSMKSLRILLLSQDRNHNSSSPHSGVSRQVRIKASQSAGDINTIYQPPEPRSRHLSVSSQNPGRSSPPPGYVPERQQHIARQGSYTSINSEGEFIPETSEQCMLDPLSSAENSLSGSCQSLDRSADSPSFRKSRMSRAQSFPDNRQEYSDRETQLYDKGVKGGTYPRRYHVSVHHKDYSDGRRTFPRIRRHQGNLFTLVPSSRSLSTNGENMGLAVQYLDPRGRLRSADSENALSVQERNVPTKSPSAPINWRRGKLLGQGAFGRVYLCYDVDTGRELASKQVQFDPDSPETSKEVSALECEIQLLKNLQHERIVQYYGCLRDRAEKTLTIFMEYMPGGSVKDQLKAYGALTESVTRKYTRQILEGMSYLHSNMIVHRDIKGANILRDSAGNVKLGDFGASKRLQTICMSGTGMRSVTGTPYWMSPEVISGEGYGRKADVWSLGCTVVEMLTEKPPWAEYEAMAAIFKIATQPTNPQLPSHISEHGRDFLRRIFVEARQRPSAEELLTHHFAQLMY
# GRK2 inh: compounds blocking aptamer binding on GRK2 – biochemical, human GRK2, bead flow cytometry, HTS, primary screen | Beta-adrenergic receptor kinase 1 (Homo sapiens), P25098 | FAM-aptamer displacement from GRK2 | inhibition of aptamer binding, % at 10 µM | 0.59% of 330,000 active;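 active = inhibition of aptamer binding above 40%, roughly 3 SD of noise, on plates passing a quality check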;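 also: median bead fluorescence of bound FAM aptamer so fluorescent compounds give negative values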
# MEKK2wt confirm: modulators of MEK5 binding to wildtype MEKK2, confirmation, biochemical, single concentration, multiplex bead flow cytometry; shares compounds with MEKK3 PB1 HTS; Alexa488-MEK5 binding to MEKK2 WT; actives lie on both sides; binding response (% of control), % at 10 µM; 2.4% of 5,900 active; in the data active = binding response below about 16% or above about 210%; inactive = in between
# MEKK2mut-MEK5: mutant MEKK2 PB1-MEK5 binding signal retest – biochemical, single concentration, multiplex bead flow cytometry, confirmation; shares compounds with MEKK3 PB1 HTS; Alexa488-MEK5 binding to MEKK2 mutant; percent response, % at 10 µM; 2% of 5,900 active; AID 1893, 2009; in the data active = percent response mostly above about 71%, no sharp cut-off; inactive = mostly below about 38%;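 also: higher means compound restores mutant binding toward wildtype level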
# MEKK3 confirm: MEKK3 wild-type PB1 binding to MEK5, inhibitors, confirmation, biochemical, bead multiplex flow cytometry, single concentration, wildtype; shares compounds with MEKK3 PB1 HTS; Alexa488-MEK5 binding to MEKK3; stronger effect = lower value; binding response (% of control), % at 10 µM; 1.8% of 5,900 active; AID 1894, 2009;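 active = binding response below 72% of control, or above a set upper limit, though filed actives all read lower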;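 also: 100% = DMSO only wells and 0% = binding blocked by excess unlabeled MEK5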
# An asterisk follows results filed as active; · = no result given; [ ] = another dose, or the depositor's remark.
SMILES,MEKK2wt PB1 HTS,MEKK2 mut-MEK5,MEKK3 PB1 HTS,GRK2 inh,MEKK2wt confirm,MEKK2mut-MEK5,MEKK3 confirm
COc1ccccc1C(=O)NC(=S)/C=C1/N(C)c2ccccc2C1(C)C,94,-1,103,27,·,·,·
CCn1cc(C(=O)O)c(=O)c2cc(F)c(N3CCN(C(=S)NC(=O)c4ccc(Br)cc4)CC3)cc21,85,54*,59*[inhibitor],0,-1.0*[inhibitor],-2,99
CCOC(=O)/C(C#N)=C/Nc1ccccc1OC,2.0*[inhibitor],-16,2.0*[inhibitor],0,106,9,105
COc1ccc(CNC(=O)CSc2ncn[nH]2)cc1OC,97,4,98,0,·,·,·
CCCC(=O)NC(NC(=S)Nc1ccc(S(N)(=O)=O)cc1)C(Cl)(Cl)Cl (stereo not drawn),107,0,131*,0,102,5,104
COC(=O)[C@@H](NCc1cccc(CN[C@H](C(=O)OC)c2ccccc2)c1)c1ccccc1,163*,8,107,1,91,-7,93
CCOc1ccc2nc(SCC(=O)NC(=O)NCc3ccco3)sc2c1,101,3,103,0,·,·,·
O=C(NCCC1=CCCCC1)C1CC(=O)N(Cc2ccccc2)C1 (stereo not drawn),102,4,99,0,·,·,·
CN1CCN(/N=C/c2ccc(-c3ccccc3)cc2)CC1,100,-1,90,0,·,·,·
COCCn1c(Sc2ccccc2)nc2c1c(=O)[nH]c(=O)n2C,3.0*[inhibitor],-21,2.0*[inhibitor],0,101,3,100
O=C(CC1SC(N2CCCCC2)=NC1=O)Nc1cccc(C(=O)O)c1 (stereo not drawn),104,2,101,0,·,·,·
COc1ccc(NC(=O)CCC(=O)c2cccs2)cc1S(=O)(=O)Nc1ccc(Cl)cc1,119,20,110,6,·,·,·
CCOc1ccccc1OCCC(=O)OCC(=O)Nc1c(C)cc(C)cc1C,·,·,·,0,·,·,·
Cc1cccc(C(=O)NCCC(=O)Nc2ccc(C#N)cc2)c1,99,-1,101,1,·,·,·
CCN(CC(O)CON=C1c2ccccc2-c2ccccc21)S(=O)(=O)c1ccc(C)cc1 (stereo not drawn),110,0,141*,0,93,-5,100
Cc1nc([N+](=O)[O-])c(Br)n1CC(=O)c1ccc(Br)cc1,126,6,133*,0,93,-12,95
COc1ccc(-n2c(=S)[nH]c3cc(C(=O)Nc4ccccc4OC)ccc3c2=O)c(OC)c1,82,-7,91,1,·,·,·
O=C(COC(=O)Cc1c(Cl)cccc1Cl)NCc1ccco1,·,·,·,6,·,·,·
CCOC(=O)CNc1nc(Cl)nc(NC(C)(C)C)n1,119,2,130*,2,102,0,96
COc1ccc(/C=C/c2cc(-c3ccc(C)cc3)o[n+]2C)cc1,155*,18,109,0,112,9,95
CCC1Sc2ccc(S(=O)(=O)Nc3cc(OC)cc(OC)c3)cc2NC1=O (stereo not drawn),98,-1,101,6,·,·,·
CC(NS(=O)(=O)c1ccc2c(c1)C(=O)c1cc(S(=O)(=O)NC(C)C(=O)O)ccc1-2)C(=O)O (stereo not drawn),107,4,104,0,·,·,·
CCN(CC)CCN(C(=O)c1ccc(S(=O)(=O)N(C)C2CCCCC2)cc1)c1nc2ccc(OC)cc2s1,129,5,103,1,·,·,·
CCc1ccc(Nc2n[n+](-c3ccccc3)c(-c3ccc(SC)cc3)s2)cc1,195*,35*,108,2,180,53,108
C=CCNC(=O)/C(=C/c1cn(-c2ccccc2)nc1-c1cccc([N+](=O)[O-])c1)NC(=O)c1ccccc1,128,29,101,0,·,·,·
SMILES,MEKK2wt PB1 HTS,MEKK2 mut-MEK5,MEKK3 PB1 HTS,GRK2 inh,MEKK2wt confirm,MEKK2mut-MEK5,MEKK3 confirm
O=C(O)c1ccc(Cn2cc(C(F)(F)F)ccc2=O)cc1,49,-17,37*[inhibitor],0,101,-3,106
CCOc1ccc(NC(=O)c2cc3cc4ccc(C)cc4nc3o2)cc1,94,4,103,0,·,·,·
O=C(COc1ccccc1)Nc1ccc2c(c1)C(=O)N(CC1CCCO1)C2=O (stereo not drawn),106,5,91,1,·,·,·
Cc1nnc(SCCC(=O)Nc2ccccc2Cl)o1,102,13,100,1,·,·,·
CC1CCN(c2ccc(-c3cccc(NC(=O)c4ccco4)c3)nn2)CC1,·,·,·,0,·,·,·
Cc1ccc(-c2ccc(SCC(=O)c3ccccc3)nn2)cc1,63*[inhibitor],13,95,5,98,0,101
CC1(C)CC(=O)c2cnc(NC3CC3)nc2C1,113,1,129*,0,94,-6,100
Cn1c(C(=O)NCCCN2CCc3ccccc3C2)cc2c(=O)n(C)c3ccccc3c21,143*,16,104,0,122,12,101
CCN(CC)CCCN(C(=O)c1ccc(F)cc1)c1nc(-c2ccc(OC)cc2)cs1,141*,24*,113,0,138,19,103
CCOC(=O)c1c(NC(=S)Nc2ccc(Cl)cc2)sc2c1CCN(C)C2,81,-1,118,3,·,·,·
O=C(OCCC1Oc2cccnc2NC1=O)c1ccc([N+](=O)[O-])cc1 (stereo not drawn),75,-9,74*[inhibitor],2,100,-1,99
N#C/C(=C\c1ccc(Sc2ccc(Cl)cc2)o1)c1nc2ccccc2[nH]1,150*,14,102,0,131,14,102
CN1CCN(C(=O)CN2C(=O)NC(C)(c3ccc4ccccc4c3)C2=O)CC1 (stereo not drawn),·,·,·,1,·,·,·
O=C(CN1C(=O)c2cccnc2Oc2ccc(Cl)cc21)NCCC1=CCCCC1,100,1,102,2,·,·,·
Cc1cc(Nc2ncc(Cl)cc2Cl)n(-c2ccccc2)n1,108,1,139*,3,110,6,104
CC(=O)OCCNc1cc(SCc2ccco2)c2nonc2c1[N+](=O)[O-],113,1,146*,0,107,6,106
O=C(CSc1nc2cc(Cl)ccc2s1)NC(=O)NCc1ccco1,85,-11,81*[inhibitor],1,99,-1,100

# Screening data: PubChem, NMMLSC
